Among the data in PubChem BioAssay AID1851 (National Center for Advancing Translational Sciences (NCATS), 2009) are AC50 and activity, negative = inhibition values, retold here.

Molecules are shown by their SMILES. The whole screen tested about 16,000 compounds, of which about 5,100 (32%) were called active. Another 25% or so got no clear call; they are omitted. Calls follow the shape of the dose curve; as a rule, active = well fitted curve in the direction sought with a large enough effect; inconclusive = small, poorly fitted or top-dose-only effect, or effect the other way; inactive = no such curve, though single readings can be large or run the other way. The list shows a part of the results.
% is scaled to controls: 0 for no effect and ±100 for the full control effect.

Cytochrome P450 3A4 (Homo sapiens), sequence (P08684 whole entry, looked up): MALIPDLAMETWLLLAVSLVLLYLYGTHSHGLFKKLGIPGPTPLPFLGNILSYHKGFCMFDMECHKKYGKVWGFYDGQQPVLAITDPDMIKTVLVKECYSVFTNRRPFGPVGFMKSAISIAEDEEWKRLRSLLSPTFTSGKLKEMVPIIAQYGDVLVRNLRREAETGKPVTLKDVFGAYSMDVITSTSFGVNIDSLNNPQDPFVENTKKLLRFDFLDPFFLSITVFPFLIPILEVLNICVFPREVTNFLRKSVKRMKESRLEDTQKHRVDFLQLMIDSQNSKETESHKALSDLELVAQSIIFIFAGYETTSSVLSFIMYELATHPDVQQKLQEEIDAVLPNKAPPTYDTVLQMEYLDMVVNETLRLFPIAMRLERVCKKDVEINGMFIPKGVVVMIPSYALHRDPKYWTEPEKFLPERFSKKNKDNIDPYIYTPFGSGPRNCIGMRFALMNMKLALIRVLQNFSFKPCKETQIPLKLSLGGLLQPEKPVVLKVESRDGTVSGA

This assay has as its target Cytochrome P450 3A4 (Homo sapiens) (UniProt P08684). Kind of assay: Cytochrome panel assay with activity outcomes. The note with it: recombinant CYP, pro-luciferin dealkylation, luminescence, p450-cyp3a4; series mostly up to 57.1 µM.
As for `Cc1ccc(NC(=O)CCC(=O)c2ccc(F)cc2)cc1Cl`, the half-maximal activity concentration (AC50) was 12.6 µM (active).
Same read-out and setting: the entry for `N#Cc1c(-c2ccc3c(c2)OCO3)ccn2nc(-c3cccc(C(F)(F)F)c3)nc12` is “inactive”; for `Cn1c(=O)c(-c2cccs2)nc2cncnc21` it is 7.94 µM (active).
Still for that read-out and setting: as for `COc1ccccc1CN1CCCC2(CCN(C(C)=O)CC2)C1`, the entry is “inactive”.
As to `O=C(c1cnccn1)N1CCC2(CC1)CN(c1ccncc1)C2`, the AC50 entry is “inactive”.
For the molecule `COc1ccc(C(=O)NC(CO)c2nnc(SCc3ccc(Cl)c(Cl)c3)n2C)cc1` (stereo not drawn), the activity, negative = inhibition was -5.47% [at 2.29 µM] (inactive).
Consider `Cc1ccnc(NS(=O)(=O)c2ccc(N)cc2)n1`, for which the AC50 result was “inactive”.
In the case of `Cc1ccc2nc(Nc3nc(-c4ccccc4)cc(=O)[nH]3)nc(C)c2c1`, the AC50 is 2.51 µM (active).
`CC1CC(C)CN(C(=O)CSc2nnc(CSc3ncccn3)n2C)C1` (stereo not drawn): the activity, negative = inhibition is 3.75% [at 2.29 µM] (inactive).
For the molecule `CC[n+]1c(P(=O)([O-])c2ccccc2)[nH]c2ccccc21`, the activity, negative = inhibition is -3.39% [at 2.29 µM] (inactive).
Take `CCC(C)N1C(=O)C2C(C(=O)Nc3cccc(OC)c3)C3C=CC2(O3)C1C(=O)NC1CCCCC1C` (stereo not drawn): the AC50 was 15.8 µM (active).
Take `C#CCCCO/N=C1/C[C@@H](O)[C@@H](O)[C@@H]2[C@H]3C(=O)N(c4ccc(F)cc4F)C(=O)[C@@H]3CC[C@@H]12`: the concentration at half-maximal activity (AC50) is 3.16 µM (active).
Consider `O=C(c1cnccn1)N1CCC2(CCN(Cc3nccs3)CC2)CC1`, for which the AC50 result was “inactive”.
In the case of `Cc1nc2c(OCc3ccccc3)cccn2c1CC#N`, the AC50 is 15.8 µM (active).
The same measure, in the same setting: the figure for `O=S(=O)(c1ccc(F)cc1)N1CC2CCCN2c2ccc(C(F)(F)F)cc21` (stereo not drawn) is 6.31 µM (active); for `Cc1ccc(-n2c(=O)[nH]cc(C(=O)N3CCc4ccccc43)c2=O)cc1` it is “inactive”; for `N#CCCn1c(=O)c(-c2ccccc2)nc2cnc(Oc3cccc(Cl)c3)nc21` it is “inactive”.
For the molecule `Cn1c(N)nc2c(nc(OCc3ccccc3)n2[C@@H]2O[C@H](CO)[C@@H](O)[C@@H]2O)c1=O`, the activity, negative = inhibition is -4.84% [at 11.4 µM] (inactive).
As for `CC(=O)OC[C@@H]1O[C@@H](O/N=C2/C[C@@H](O)[C@@H](O)[C@@H]3[C@H]4C(=O)N(c5ccc(F)cc5F)C(=O)[C@@H]4CC[C@H]23)[C@H](OC(C)=O)[C@H](OC(C)=O)[C@@H]1OC(C)=O`, the activity, negative = inhibition is -23.8% [at 11.4 µM] (inactive).
On the same count and under the same terms, as for `Cn1c(N)c(N=Nc2ccc(S(N)(=O)=O)cc2)c(=O)n(C)c1=O`, the figure is -14.9% [at 11.4 µM] (inactive).
On to `CCN(CC)CCOc1ccc2nc(N(C)C)sc2c1`, for which the AC50 result is “inactive”.
Still for that read-out and setting: as for `O=C(NCCCN1CCOCC1)c1cc(C(=O)C2CC2)c[nH]1`, the entry is “inactive”.
Same read-out and setting: as for `Cc1ccccc1-c1cncnc1Nc1ccc(F)cc1`, the figure is 0.2 µM (active); as for `COc1ccc(NC(=O)N2CCCC3(CCN(C(=O)c4ccco4)CC3)C2)cc1`, 15.8 µM (active).
For `COC(=O)[C@@]1(Cc2ccc(OC)cc2)[C@H]2c3cc(C(=O)N4CCCC4)n(CCc4c[nH]c5cc(F)ccc45)c3C[C@H]2CN1C(=O)c1ccccc1`, the half-maximal activity concentration (AC50) is 1.26 µM (active).
As to `CCOC(=O)C1=C(c2ccccc2)OC(N)=C(C#N)C1c1ccc(Cl)s1` (stereo not drawn), the AC50 entry is “inactive”.
`CCOc1ccc2nc3cc(N=Nc4ccc(N)nc4N)ccc3c(N)c2c1`: the activity, negative = inhibition was -19% [at 11.4 µM] (inactive).
Take `COCc1c(C(=O)OCC(=O)N2c3ccccc3NC(=O)C2(C)C)oc2ccccc12`: the AC50 result was “inactive”.
For `O=C(Nc1ccccc1N1CCN(C(=O)c2ccc(Cl)cc2)CC1)c1cc(Br)ccc1Cl`, the concentration at half-maximal activity (AC50) is 3.98 µM (active).
For the molecule `CCS(=O)(=O)N1CCC(C(=O)NCc2ccccc2OC)CC1`, the activity, negative = inhibition is 4.92% [at 11.4 µM] (inactive).
On to `O=C(O)Cc1sc(-c2ccc(Cl)cc2)nc1-c1ccccc1`, for which the AC50 result was “inactive”.
The same measure, in the same setting: the figure for `O=c1c(-c2nnc(SCc3ccc(Cl)cc3Cl)o2)cccn1Cc1ccccc1` is 22.4 µM (active).
`COc1ccc2nc(NCN3C(=O)c4ccccc4C3=O)sc2c1`: the activity, negative = inhibition is -27.9% [at 11.4 µM] (inactive).
In the case of `CSc1ccc(CNc2ccc(C)c(C)c2)cc1`, the AC50 was 12.6 µM (active).
The same measure, in the same setting: the entry for `Cc1n[nH]c(=O)n1-c1cccc(C(F)(F)F)c1` is “inactive”.
On the same count and under the same terms, as for `COCCNc1ncnc2ccc(-c3ccc(C(=O)N(C)C)cc3)cc12`, the figure is 15.8 µM (active).
Turning to `Cc1cc(=O)oc(C)c1C(=O)NCc1ccccc1`, the activity, negative = inhibition was 0.149% [at 2.29 µM] (inactive).
Take `C[C@@H](C[N+](C)(C)C)OC(N)=O`: the AC50 result was “inactive”.
For `Cc1cnc(CNc2nc(-c3ccoc3)nc3ccccc23)cn1`, the AC50 was 12.6 µM (active).
Same read-out and setting: the figure for `S=C1SCN(Cc2ccccn2)CN1Cc1ccco1` is 20 µM (active).
As for `Cc1c(C(=O)N2CCCCCC2)nnn1-c1nonc1N`, the AC50 is 11.2 µM (active).
Still for that read-out and setting: as for `Cn1c(Oc2ccccc2)c(C=O)c2ccccc21`, the entry is “inactive”; as for `CC(C)(C)c1[nH]nc2c1C(c1ccc(OC(=O)c3ccco3)cc1)C(C#N)=C(N)O2` (stereo not drawn), 2.24 µM (active).
With `O=C(NNC(=O)c1cccnc1)Nc1cccc2ccccc12`, the activity, negative = inhibition is 14.6% [at 0.457 µM] (inactive).
Take `CCOc1ccc(NC(=O)N2CCC(C(N)=O)(N3CCCCC3)CC2)cc1`: the AC50 entry is “inactive”.
On the same count and under the same terms, the figure for `CCC(=O)Nc1nonc1-c1nc2ccccc2n1N(C(=O)CC)C(=O)CC` is 22.4 µM (active).
Consider `Cc1ccc(S(=O)(=O)N(Cc2ccccc2)c2ccccc2C(=O)NCc2ccco2)cc1`, for which the concentration at half-maximal activity (AC50) was 2.51 µM (active).
Still for that read-out and setting: as for `CC(=O)OCC1=C(C(=O)O)N2C(=O)[C@@H](NC(=O)Cc3cccs3)[C@@H]2SC1`, the entry is “inactive”; as for `COc1cccc(NC(=O)COC(=O)c2c3c(nc4ccccc24)CCC(C)C3)c1` (stereo not drawn), 3.55 µM (active); as for `Cc1cc(C)nc(NS(=O)(=O)c2ccc(N)cc2)n1`, “inactive”.
Turning to `COc1ccc(NC(=O)N2CC3(CCN(C(=O)c4cccn4C)CC3)C2)cc1`, the AC50 result was “inactive”.
Same read-out and setting: the entry for `Cc1c(Br)c([N+](=O)[O-])nn1CC(=O)NCc1ccccn1` is “inactive”; for `Cc1cccn2c(=O)c(/C=N/O)c(N3CCCC3)nc12` it is 12.6 µM (active).
The same measure, in the same setting: the entry for `COc1cnc(SCc2ccc(Cl)cc2)nc1Cl` is “inactive”; for `O=[N+]([O-])c1ccccc1/C=N/n1c(COc2ccccc2)n[nH]c1=S` it is 5.01 µM (active); for `COCCCNC(=O)/C=C/c1ccc(Cl)cc1` it is “inactive”.
On the same count and under the same terms, as for `N#C/C(=C/c1ccc(N2CCCC2)c([N+](=O)[O-])c1)c1nc2ccccc2[nH]1`, the figure is 2.82 µM (active); as for `CC(=O)Oc1cc(C(C)C)c(OCCN(C)C)cc1C`, “inactive”; as for `O=C(O)[C@H]1CN(CCCP(=O)(O)O)CCN1`, “inactive”.
Take `C/C(=N/NC(=O)c1ccc(NC(=O)c2ccc(F)cc2)cc1)c1ccccc1`: the activity, negative = inhibition is 15.1% [at 0.457 µM] (inactive).
In the case of `Clc1ncccc1-c1nc2ccccc2n1Cc1ccccc1`, the activity, negative = inhibition was 6.58% [at 2.29 µM] (inactive).
In the case of `Cc1cc(C)c(C#N)c(SCc2cc3c(cc2Cl)OCO3)n1`, the half-maximal activity concentration (AC50) was 3.98 µM (active).
Still for that read-out and setting: as for `COCC(=O)N1CCC2(CC1)CCN(c1ccccn1)CC2`, the entry is “inactive”; as for `COc1cccc(-c2ccc3ncnc(NC4CC4)c3c2)c1`, 2 µM (active); as for `C=C(C)[C@H]1CC=C(C)/C(=N/NC(=O)CNc2ccccc2OC)C1`, 10 µM (active).
Same read-out and setting: the entry for `CC(=O)N1CCC2(CCN(Cc3nccs3)CC2)CC1` is “inactive”; for `COc1cc(/C=C(\C#N)C(=O)NCC2CCCO2)c([N+](=O)[O-])cc1OC` (stereo not drawn) it is “inactive”.
`Cc1ccc(NC(=O)c2ccc(NCC3CCCO3)c([N+](=O)[O-])c2)cc1Cl` (stereo not drawn): the activity, negative = inhibition was -6.83% [at 11.4 µM] (inactive).
`O=C(Nc1cc(C(F)(F)F)ccc1-n1cncn1)c1ccc(Br)cc1`: the activity, negative = inhibition is -10.9% [at 2.29 µM] (inactive).
In the case of `O=C(N=NC(=O)c1ccc2c(O)n(C3CCCCC3)c(O)c2c1)c1cccnc1`, the half-maximal activity concentration (AC50) is 11.2 µM (active).
As for `COc1ccc2[nH]cc(CCNc3ncnc4ccc(-c5ccccc5CN(C)C)cc34)c2c1`, the half-maximal activity concentration (AC50) is 1.58 µM (active).
Still for that read-out and setting: as for `O=C(c1cc(O)c(O)c([N+](=O)[O-])c1)c1ccccc1F`, the figure is 20 µM (active).
As to `O=C(c1csnn1)N1CCC2(CCN(Cc3nccs3)CC2)CC1`, the AC50 result is “inactive”.
As for `CCCCN(C)CCCNC(=O)CS(=O)Cc1nc(-c2ccc(OC)c(OC)c2)oc1C` (stereo not drawn), the concentration at half-maximal activity (AC50) is 14.1 µM (active).
On the same count and under the same terms, the figure for `COCCn1c(=O)c(-c2cccs2)nc2cnc(N3CCNCC3)nc21` is 15.8 µM (active).
As to `O=C(c1ccncc1)N1CCC2(CC1)CN(c1ccccc1)C2`, the AC50 result was “inactive”.
On the same count and under the same terms, as for `COc1ccc(-n2c(=O)c(-c3cccc(Cl)c3)nc3cncnc32)cc1`, the figure is 12.6 µM (active).
For `CC1(C)SC(=S)N(NC(=O)Nc2ccccc2)C1N(O)C(=O)Nc1ccccc1` (stereo not drawn), the AC50 is 2.51 µM (active).
Regarding `N/C(CC/C(N)=N/O)=N\O`, the activity, negative = inhibition was -5.56% [at 11.4 µM] (inactive).
Take `CN1CCN(CCc2ccc(Cl)c(Cl)c2)CC1`: the AC50 entry is “inactive”.
As for `Cc1cccc(CNc2ccnc(-c3cccc(C#N)c3)n2)c1`, the concentration at half-maximal activity (AC50) was 1.26 µM (active).
As for `N#Cc1cccc(-c2ccc3ncnc(NCc4cccs4)c3c2)c1`, the concentration at half-maximal activity (AC50) was 3.16 µM (active).
Same read-out and setting: the figure for `COc1ccc(OC)c(NC(=O)CSCc2cnn(-c3ccccc3)c2-n2cccc2)c1` is 10 µM (active).
On to `c1cncc(-c2nc(NCc3cccs3)c3ccccc3n2)c1`, for which the AC50 is 2 µM (active).
`CC(=O)N1CCC2(CC1)CN(c1ccncc1)C2`: the AC50 entry is “inactive”.
In the case of `O=C1CCC(c2ccc(-n3ccnc3)cc2)=NN1`, the AC50 was 1.58 µM (active).
With `CC(=O)Nc1c(S(=O)(=O)c2ccccc2)c2nc3ccccc3nc2n1Cc1ccccc1`, the AC50 was 4.47 µM (active).
In the case of `CN(Cc1ccco1)c1ncnc2ccc(-c3ccoc3)cc12`, the half-maximal activity concentration (AC50) is 25.1 µM (active).
Still for that read-out and setting: the figure for `COc1ccccc1NC(=O)CCN1C(=O)C2CC=C(Cl)CC2C1=O` (stereo not drawn) is 14.1 µM (active).
For the molecule `Cc1ccc(S(=O)(=O)N2CCN(S(C)(=O)=O)C2)cc1`, the activity, negative = inhibition is -0.447% [at 11.4 µM] (inactive).
`Cc1cc2ccc(OC(=O)c3ccc(N=C(N)N)cc3)cc2oc1=O`: the activity, negative = inhibition is -27.2% [at 11.4 µM] (inactive).
Still for that read-out and setting: the figure for `O=C(O)[C@H](/C=C\c1ccccc1)c1ccccc1` is -11.9% [at 11.4 µM] (inactive).
As to `O=C(CSc1nc2ccccc2[nH]1)NCCN1CCCCC1`, the AC50 result is “inactive”.
As for `CN(C)C(=O)c1ccc(-c2cc(N(C)Cc3ccco3)ncn2)cc1`, the AC50 result is “inactive”.
On the same count and under the same terms, the figure for `CC(C)N=c1scc(-c2ccco2)n1/N=C/c1ccc(O)c(O)c1` is 12.6 µM (active).
With `Nc1nc2ncc(CNc3ccc(C(=O)N[C@@H](CCC(=O)O)C(=O)O)cc3)nc2c(=O)[nH]1`, the AC50 result is “inactive”.
The same measure, in the same setting: the entry for `COc1ccc(CSc2nnnn2C)cc1[N+](=O)[O-]` is “inactive”.
On the same count and under the same terms, the figure for `CCn1c(CCNC(=O)c2ccc(Cl)cc2Cl)n[nH]c1=S` is 14.1 µM (active).

The term AC50 denotes the concentration giving half of the maximal activity seen.
